Our source for the inhibition values is PubChem BioAssay AID1481 (The Scripps Research Institute Molecular Screening Center, 2009).

The campaign covered roughly 220,000 compounds. About 920 (0.42%) were called active. Only a selection was taken, and actives are over-represented in it overall. A number with no mark means an inactive call. Rule as the data show it: active = inhibition above about 15%; inactive = the rest.

As a reminder, the inhibition is the drop in the measured response relative to a control, in per cent.

This assay deals with Transitional endoplasmic reticulum ATPase (Homo sapiens) (UniProt P55072). Put plainly: inhibitors of human p97 ATPase, primary screen, biochemical (AID 1481).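 Also: 0% = DMSO vehicle and 100% = wells lacking enzyme.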 To be noted: recombinant p97 ATPase, Kinase-Glo ATP luminescence, 3 h; at 8 µM; stronger effect = higher value.
Chain of Transitional endoplasmic reticulum ATPase (Homo sapiens) (P55072 whole entry, looked up): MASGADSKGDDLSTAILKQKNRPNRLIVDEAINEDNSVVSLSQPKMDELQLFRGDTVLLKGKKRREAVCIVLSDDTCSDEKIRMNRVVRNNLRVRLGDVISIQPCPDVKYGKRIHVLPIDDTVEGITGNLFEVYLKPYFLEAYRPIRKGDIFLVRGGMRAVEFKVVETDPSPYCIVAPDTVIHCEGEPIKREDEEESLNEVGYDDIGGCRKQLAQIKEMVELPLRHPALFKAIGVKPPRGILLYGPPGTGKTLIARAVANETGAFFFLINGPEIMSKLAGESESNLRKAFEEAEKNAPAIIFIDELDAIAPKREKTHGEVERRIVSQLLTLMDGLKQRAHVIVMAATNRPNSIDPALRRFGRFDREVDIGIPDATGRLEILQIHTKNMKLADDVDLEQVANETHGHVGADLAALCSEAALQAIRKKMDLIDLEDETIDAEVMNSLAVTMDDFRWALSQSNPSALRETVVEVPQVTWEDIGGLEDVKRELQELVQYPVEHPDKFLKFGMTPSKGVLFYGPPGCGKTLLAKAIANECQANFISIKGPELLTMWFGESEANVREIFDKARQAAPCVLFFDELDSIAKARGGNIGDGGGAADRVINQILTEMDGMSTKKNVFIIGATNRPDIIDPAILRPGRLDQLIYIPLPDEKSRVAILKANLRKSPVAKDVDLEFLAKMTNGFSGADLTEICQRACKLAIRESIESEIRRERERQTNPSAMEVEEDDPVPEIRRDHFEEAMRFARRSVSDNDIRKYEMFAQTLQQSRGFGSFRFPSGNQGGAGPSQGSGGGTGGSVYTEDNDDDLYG
On to `O=c1[nH]c(CN2CC=C(c3ccccc3)CC2)nc2scc(-c3cccs3)c12`, for which the inhibition was 15.1% (active).

Regarding `O=c1c2ccccc2nc(-c2ccccc2)n1-c1ccccn1`, the inhibition was 3.57%.

Consider `CC(=O)Nc1ccccc1C(=O)OCC(=O)c1cccc2ccccc12`, for which the inhibition is -0.08%.

For the compound `N=c1ccccn1Cc1ccccc1`, the inhibition is 10.5%.

`CNC(=O)Nc1ccc(C(O)(C(=O)OC)C(F)(F)F)cc1` (stereo not given): the inhibition was -1.08%.
